# Results taken from PubChem BioAssay AID2733 (National Center for Advancing Translational Sciences (NCATS), 2010).
# Inconclusive results are not listed. Entries that show only a call come without a potency. The source made the active and inactive calls. The call rests on the fitted dose curve; in most records, active means well fitted inhibition curve with a large enough effect; inconclusive means small, poorly fitted or top-dose-only effect; inactive means flat fitted curve, though single readings scatter.
# Assay: High Content Assay for Compounds that inhibit the Assembly of the Perinucleolar Compartment: PC3M Cytotoxicity
# Details: PC3M cells, ATPLite luminescence viability, 24 h; series mostly up to 46.1 µM
# Text: High Content Assay for Compounds that inhibit the Assembly of the Perinucleolar Compartment
# NIH Chemical Genomics Center [NCGC]
# NIH Molecular Libraries Probe Centers Network [MLPCN]
# Assay Submitter (PI): Sui Huang, Northwestern University, Feinberg School of Medicine, Cell and Molecular Biology, Chicago, Illinois.
# The perinucleolar compartment (PNC) is a non-membrane-bound nuclear subdomain that is associated with but structurally distinct from the nucleolus. The PNC is a heritable trait, in which the number of PNCs per cell in daughter cells often mimics that of their mother cells. The PNC is heterogeneous in shape, is stable through interphase, disassembles during mitosis, and reassembles in early G1. The PNC is concentrated with newly synthesized RNA polymerase III (pol III) RNAs (MRP RNA, RNAse P H1 RNA, hY RNAs[hY1, 2, 5], Alu RNA, and SRP [7SL] RNA) and RNA binding proteins (nucleolin, PTB, CUG-BP, KSRP, Raver1, Raver2, and Rod).
# Extensive in vitro studies have shown that the PNC is unique to tumor cells and preferentially forms in tumor cells derived from solid tissues. […]
# 5. Luminescencent signal was detected on a Viewlux CCD based imager (PerkinElmer) with a clear filter and a 30 second integration time. […]
row,SMILES,Potency
1,Cc1c2ccncc2c(C)c2c1[nH]c1ccccc12,31.6 µM (active)
2,Cc1ccc(C(O)(C(=O)NNC(=O)CN2CCN(C)CC2)c2ccc(C)cc2)cc1,inactive
